In PubChem BioAssay (Tox21):
Records with an inconclusive call do not appear. Active and inactive are the calls of the source. Unless noted, the call rests on the fitted dose curve; in most records, active means well fitted curve in the direction sought with a large enough effect in the repeat runs; inconclusive means weak or mixed curves; inactive means no such curve, though single readings can be large; an effect the other way counts as inactive or inconclusive.

How the values were obtained:
[1] = qHTS assay to identify aromatase inhibitors - cell viability counter screen (AID 743084);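 further: cells stimulated with testosterone during compound exposure; nearly all actives have a fitted effect of over 55% in size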
[2] = target: Aryl hydrocarbon receptor (Homo sapiens) (UniProt P35869); assay: qHTS assay to identify small molecule that activate the aryl hydrocarbon receptor (AhR) signaling pathway (AID 743085);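 further: HG2L7.5c1 human HepG2 liver cells with stably integrated DRE-driven firefly reporter; series mostly up to about 70 µM; nearly all actives have a fitted effect of over 15% in size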
Chain of Aryl hydrocarbon receptor (Homo sapiens) (P35869 whole entry, looked up): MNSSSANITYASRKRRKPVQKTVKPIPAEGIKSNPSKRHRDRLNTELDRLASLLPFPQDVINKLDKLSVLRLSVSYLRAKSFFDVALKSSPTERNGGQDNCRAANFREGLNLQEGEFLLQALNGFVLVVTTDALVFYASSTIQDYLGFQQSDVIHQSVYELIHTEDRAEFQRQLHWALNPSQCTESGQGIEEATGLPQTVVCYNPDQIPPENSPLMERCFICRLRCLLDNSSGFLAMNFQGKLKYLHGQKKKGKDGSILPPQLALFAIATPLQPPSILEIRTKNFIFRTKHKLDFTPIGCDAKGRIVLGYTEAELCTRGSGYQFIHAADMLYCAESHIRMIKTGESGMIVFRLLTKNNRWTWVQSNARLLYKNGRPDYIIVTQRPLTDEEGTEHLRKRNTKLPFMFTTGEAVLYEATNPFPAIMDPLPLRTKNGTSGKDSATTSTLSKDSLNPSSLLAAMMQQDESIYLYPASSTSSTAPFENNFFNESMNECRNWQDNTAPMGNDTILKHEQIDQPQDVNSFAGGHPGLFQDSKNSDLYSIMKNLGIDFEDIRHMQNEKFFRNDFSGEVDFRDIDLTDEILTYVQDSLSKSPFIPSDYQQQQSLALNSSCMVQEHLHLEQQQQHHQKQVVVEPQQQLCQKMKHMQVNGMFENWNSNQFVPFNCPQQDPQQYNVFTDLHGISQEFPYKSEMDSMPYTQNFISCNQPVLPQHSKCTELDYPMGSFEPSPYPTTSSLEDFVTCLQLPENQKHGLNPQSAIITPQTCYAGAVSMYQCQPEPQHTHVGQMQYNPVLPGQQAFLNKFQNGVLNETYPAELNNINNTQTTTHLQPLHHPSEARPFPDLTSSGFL
Outline: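 HepG2 cells (HG2L7.5c1) stably carrying a firefly luciferase reporter driven by 20 dioxin responsive elements were exposed to compound for 24 h at 37C after a 5 h settling period; luminescence rise (ONE-Glo) indicated activation.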

[3] = qHTS assay to identify small molecule that activate the aryl hydrocarbon receptor (AhR) signaling pathway - cell viability counter screen (AID 743086);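 further: HepG2 liver cells carrying the AhR DRE luciferase reporter; series mostly up to about 70 µM; nearly all actives have a fitted effect of over 45% in size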
Outline: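 HepG2-AhR-luc (HG2L7.5c1) cells, 4000/well, treated 24 h at 37 C with compound; viability measured as CellTiter-Fluor fluorescence after 30 min in the same wells as the luciferase read.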

[4] = target: Peroxisome proliferator-activated receptor gamma (Homo sapiens) (UniProt P37231); assay: qHTS assay to identify small molecule agonists of the peroxisome proliferator-activated receptor gamma (PPARg) signaling pathway (AID 743094; active means well fitted activation curve with a large enough effect in the signal ratio in the repeat runs, not every such curve was filed as active; the % refers to the signal ratio)
Chain of Peroxisome proliferator-activated receptor gamma (Homo sapiens) (P37231 whole entry, looked up): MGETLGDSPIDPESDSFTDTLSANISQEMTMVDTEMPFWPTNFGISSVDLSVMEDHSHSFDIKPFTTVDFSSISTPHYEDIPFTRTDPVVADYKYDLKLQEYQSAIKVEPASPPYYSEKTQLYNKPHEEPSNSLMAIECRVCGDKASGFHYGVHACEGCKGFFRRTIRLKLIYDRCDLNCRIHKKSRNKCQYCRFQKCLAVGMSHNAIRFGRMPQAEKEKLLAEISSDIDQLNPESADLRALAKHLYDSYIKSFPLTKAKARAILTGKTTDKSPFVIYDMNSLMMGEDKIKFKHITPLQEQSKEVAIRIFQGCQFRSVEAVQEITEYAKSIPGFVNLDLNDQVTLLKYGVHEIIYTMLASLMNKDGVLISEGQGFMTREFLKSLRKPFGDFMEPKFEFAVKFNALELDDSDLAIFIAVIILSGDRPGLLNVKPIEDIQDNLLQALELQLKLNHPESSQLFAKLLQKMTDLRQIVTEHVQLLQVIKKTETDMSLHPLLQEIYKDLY
Outline: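 Fluorescence-based beta-lactamase readout in HEK293H PPARg UAS-bla cells after 17 h compound exposure (37C) and 1 h B/G FRET substrate incubation at room temperature.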

[5] = target: Peroxisome proliferator-activated receptor gamma (Homo sapiens) (UniProt P37231); assay: qHTS assay to identify small molecule antagonists of the peroxisome proliferator-activated receptor gamma (PPARg) signaling pathway (AID 743191; calls by dose curve; further: series mostly up to about 63 µM; nearly all actives have a fitted effect of over 30% in size)
Outline: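 GeneBLAzer PPARg UAS-bla HEK293H cells, 5 h post-plating, exposed to compounds 17 h at 37C. LiveBLAzer B/G FRET substrate added for 1 h at room temperature; beta-lactamase reporter read by fluorescence intensity.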

[6] = qHTS assay to identify small molecule antagonists of the peroxisome proliferator-activated receptor gamma (PPARg) signaling pathway - cell viability counter screen (AID 743194); further: nearly all actives have a fitted effect of over 55% in size
Outline: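 Cytotoxicity counter screen in PPARg-bla HEK293H cells, same wells as reporter assay. Compounds plus 50 nM rosiglitazone (final) for 17 h at 37 C, then viability read by CellTiter-Glo luminescence.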

[7] = qHTS assay for small molecule agonists of the antioxidant response element (ARE) signaling pathway (AID 743202; active means well fitted activation curve with a large enough effect in the signal ratio in the repeat runs, not every such curve was filed as active; the % refers to the signal ratio)
Outline: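 HepG2 ARE-bla reporter line, 2,000 cells/well; 5 h preincubation 37 C/5% CO2; compound (DMSO) 16 h 37 C; B/G FRET substrate 2 h RT; fluorescence intensity.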

[8] = qHTS assay for small molecule agonists of the antioxidant response element (ARE) signaling pathway - cell viability counter screen (AID 743203; calls by dose curve; further: nearly all actives have a fitted effect of over 55% in size)
Outline: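 Parallel cytotoxicity read-out for the ARE-bla screen: HepG2 reporter cells, 16 hrs with compounds, then CellTiter-Glo luminescence.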

[9] = qHTS assay for small molecule activators of the heat shock response signaling pathway - cell viability counter screen (AID 743209); further: nearly all actives have a fitted effect of over 50% in size
Outline: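 To flag cytotoxic compounds, HSE-bla HeLa cells plated at 1500 cells/well were dosed for 5 h at 37 C, followed by the reporter FRET read and then CellTiter-Glo, with luminescence recorded 30 min after reagent addition.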

[10] = qHTS assay to identify small molecule agonists of the peroxisome proliferator-activated receptor delta (PPARd) signaling pathway - cell viability counter screen (AID 743211); further: nearly all actives have a fitted effect of over 55% in size
Outline: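 PPARd-bla HEK293H cells (UAS-beta-lactamase reporter) were treated with compounds for 17 h at 37 C. Viability was then read in the same wells by CellTiter-Glo luminescence after 30 min at room temperature.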

[11] = target: Peroxisome proliferator-activated receptor delta (Homo sapiens) (UniProt Q03181); assay: qHTS assay to identify small molecule agonists of the peroxisome proliferator-activated receptor delta (PPARd) signaling pathway (AID 743212; calls by dose curve)
Chain of Peroxisome proliferator-activated receptor delta (Homo sapiens) (Q03181 whole entry, looked up): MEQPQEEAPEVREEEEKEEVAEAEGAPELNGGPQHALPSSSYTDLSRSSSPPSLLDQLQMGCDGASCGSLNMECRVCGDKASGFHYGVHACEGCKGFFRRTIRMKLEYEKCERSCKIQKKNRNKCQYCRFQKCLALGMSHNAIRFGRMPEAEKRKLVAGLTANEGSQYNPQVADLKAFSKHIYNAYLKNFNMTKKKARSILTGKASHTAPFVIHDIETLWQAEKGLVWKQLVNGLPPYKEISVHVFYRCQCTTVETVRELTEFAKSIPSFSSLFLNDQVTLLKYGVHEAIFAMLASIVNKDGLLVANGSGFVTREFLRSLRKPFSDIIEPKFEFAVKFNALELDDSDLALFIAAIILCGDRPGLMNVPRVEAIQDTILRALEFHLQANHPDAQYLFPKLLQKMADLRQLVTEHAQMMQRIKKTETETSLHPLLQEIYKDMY
Outline: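 Read-out: beta-lactamase FRET fluorescence after 2 h room-temperature incubation with LiveBLAzer B/G substrate. Cells were HEK293H carrying a UAS-bla reporter for PPARd, treated at 37 C with DMSO-dissolved compounds.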

[12] = qHTS assay to identify small molecule antagonists of the peroxisome proliferator-activated receptor delta (PPARd) signaling pathway - cell viability counter screen (AID 743213); further: nearly all actives have a fitted effect of over 50% in size
Outline: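 HEK293H cells with the PPARd UAS-bla reporter, co-treated 17 h at 37 C with compounds and L165041 (300 nM final), were lysed with CellTiter-Glo. Luminescence indicated viable cell content.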

[13] = target: Peroxisome proliferator-activated receptor delta (Homo sapiens) (UniProt Q03181); assay: qHTS assay to identify small molecule antagonists of the peroxisome proliferator-activated receptor delta (PPARd) signaling pathway (AID 743215; active means well fitted inhibition curve with a large enough effect in the signal ratio in the repeat runs, not every such curve was filed as active; the % refers to the signal ratio;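 further: cells stimulated with agonist L165041 at 300 nM final during compound exposure; series mostly up to about 62 µM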)
Outline: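 Screen format: qHTS, antagonist mode. HEK293H PPARd-bla cells received compound and 300 nM L165041 (final), 17 h, 37 C. Beta-lactamase detected via FRET substrate fluorescence, 2 h, room temperature.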

[14] = qHTS assay to identify small molecule antagonists of the farnesoid-X-receptor (FXR) signaling pathway - cell viability counter screen (AID 743221; active means well fitted cell-killing curve with a large enough effect in the repeat runs, not every such curve was filed as active; further: nearly all actives have a fitted effect of over 50% in size)
Outline: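 FXR-UAS-bla HEK 293T cells were treated with test compounds plus chenodeoxycholic acid (50 uM final) for 16 h at 37 C. Cell viability in the same wells was then read as CellTiter-Glo luminescence after 30 min at room temperature.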

[15] = target: Vitamin D3 receptor (Homo sapiens) (UniProt P11473); assay: qHTS assay to identify small molecule agonists of the vitamin D receptor (VDR) signaling pathway (AID 743222; calls by dose curve)
Chain of Vitamin D3 receptor (Homo sapiens) (P11473 whole entry, looked up): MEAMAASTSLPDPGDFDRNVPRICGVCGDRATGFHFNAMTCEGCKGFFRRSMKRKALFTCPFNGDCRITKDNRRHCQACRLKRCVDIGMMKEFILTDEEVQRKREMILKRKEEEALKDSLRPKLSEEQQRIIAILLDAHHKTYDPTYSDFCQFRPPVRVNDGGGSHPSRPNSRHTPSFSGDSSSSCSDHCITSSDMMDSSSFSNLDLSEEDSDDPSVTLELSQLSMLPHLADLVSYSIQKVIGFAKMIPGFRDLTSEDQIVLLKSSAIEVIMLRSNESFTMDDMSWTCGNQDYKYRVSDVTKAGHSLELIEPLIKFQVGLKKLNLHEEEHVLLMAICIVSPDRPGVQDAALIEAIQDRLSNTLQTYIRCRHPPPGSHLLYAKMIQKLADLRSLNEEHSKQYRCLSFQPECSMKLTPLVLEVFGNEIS
Outline: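 Using LiveBLAzer B/G FRET detection, agonism was scored in VDR-bla cells exposed overnight (16 h, 37C) to DMSO-dissolved compounds; substrate incubation was 2 h at room temperature.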

[16] = target: Vitamin D3 receptor (Homo sapiens) (UniProt P11473); assay: qHTS assay to identify small molecule antagonists of the vitamin D receptor (VDR) signaling pathway (AID 743223; active means well fitted inhibition curve with a large enough effect in the signal ratio in the repeat runs, not every such curve was filed as active; the % refers to the signal ratio)
Outline: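 VDR-bla cells were plated, incubated 4 h at 37C, then given compound and 1alpha,25-dihydroxyvitamin D3 (3 nM final). After 16 h at 37C, LiveBLAzer B/G FRET substrate was added for 2 h at room temperature and fluorescence read.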

[17] = qHTS assay to identify small molecule agonists of the farnesoid-X-receptor (FXR) signaling pathway - cell viability counter screen (AID 743218); further: nearly all actives have a fitted effect of over 45% in size
Outline: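 Same-well cytotoxicity check on FXR-UAS-bla HEK 293T cells: 5 h attachment, 16 h compound at 37 C, CellTiter-Glo luminescence read at room temperature after 30 min.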

[18] = qHTS assay for small molecule activators of the heat shock response signaling pathway (AID 743210; active means well fitted activation curve with a large enough effect in the signal ratio in the repeat runs, with a control signal flat, not every such curve was filed as active; the % refers to the signal ratio;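 further: HeLa cells with beta-lactamase reporter driven by heat shock elements; series mostly up to about 63 µM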)
Outline: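 Beta-lactamase reporter read-out: FRET substrate fluorescence after 2.5 h at RT, following 5 h compound treatment at 37 C of HeLa cells carrying HSE-driven bla reporter; quantitative HTS format.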

[19] = target: Bile acid receptor (Homo sapiens) (UniProt Q96RI1); assay: qHTS assay to identify small molecule antagonists of the farnesoid-X-receptor (FXR) signaling pathway (AID 743217; active means well fitted inhibition curve with a large enough effect in the signal ratio in the repeat runs, not every such curve was filed as active; the % refers to the signal ratio)
Chain of Bile acid receptor (Homo sapiens) (Q96RI1 whole entry, looked up): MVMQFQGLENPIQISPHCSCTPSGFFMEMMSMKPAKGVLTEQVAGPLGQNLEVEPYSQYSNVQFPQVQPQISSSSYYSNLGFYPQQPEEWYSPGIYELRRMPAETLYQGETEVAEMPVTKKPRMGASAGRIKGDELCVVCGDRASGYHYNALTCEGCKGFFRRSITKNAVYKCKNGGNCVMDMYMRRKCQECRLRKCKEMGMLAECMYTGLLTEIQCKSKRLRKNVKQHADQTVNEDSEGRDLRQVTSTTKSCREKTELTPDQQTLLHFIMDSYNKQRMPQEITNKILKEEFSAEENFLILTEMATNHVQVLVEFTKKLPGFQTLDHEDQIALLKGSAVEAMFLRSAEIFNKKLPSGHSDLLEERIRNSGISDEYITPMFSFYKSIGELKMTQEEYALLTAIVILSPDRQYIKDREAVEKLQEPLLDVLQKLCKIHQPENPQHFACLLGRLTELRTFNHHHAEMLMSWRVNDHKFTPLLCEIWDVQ
Outline: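 Quantitative HTS, beta-lactamase reporter format: FXR-UAS-bla HEK 293T cells co-treated 16 h at 37 °C with compounds and 50 uM final chenodeoxycholic acid, then read by B/G FRET fluorescence.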

[20] = target: Bile acid receptor (Homo sapiens) (UniProt Q96RI1); assay: qHTS assay to identify small molecule agonists of the farnesoid-X-receptor (FXR) signaling pathway (AID 743220; active means well fitted activation curve with a large enough effect in the signal ratio in the repeat runs, not every such curve was filed as active; the % refers to the signal ratio)
Outline: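 FXR-UAS-bla HEK 293T cells carrying a UAS-driven beta-lactamase reporter were plated for 5 h at 37C/5% CO2, then exposed to DMSO-dissolved Tox21 10K compounds for 16 h at 37C. A LiveBLAzer B/G FRET substrate was loaded for 2 h at room temperature before fluorescence reading.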

Measured: Potency

C=C(C)C(=O)OCCCCCCCCCCCCCCCCCC
inactive: [1] | [2] | [3] | [4] | [5] | [6] | [7] | [8] | [9] | [10] | [11] | [12] | [13] | [14] | [15] | [16]

C#CC(O)C(CC)CCCC (stereo not given)
inactive: [1] | [2] | [3] | [4] | [5] | [6] | [7] | [8] | [10] | [12] | [17] | [14]

N#CC1(O)CCCCC1
inactive: [1] | [2] | [3] | [4] | [5] | [7] | [8] | [18] | [10] | [11] | [12] | [13] | [19] | [17] | [14] | [15] | [16]

CCCCCCCCN(C)CCCCCCCC
inactive: [1] | [2] | [3] | [4] | [5] | [6] | [7] | [8] | [9] | [10] | [12] | [13] | [17] | [14] | [15] | [16]

NC(=O)c1c(Cl)cccc1Cl
inactive: [1] | [2] | [3] | [4] | [5] | [6] | [7] | [8] | [9] | [18] | [10] | [11] | [12] | [13] | [17] | [20] | [14] | [15] | [16]

CC(C)(C)CC(C)(C)N
inactive: [1] | [2] | [3] | [4] | [5] | [6] | [7] | [8] | [18] | [10] | [11] | [12] | [13] | [17] | [14] | [15] | [16]

COC(=O)CCCC(=O)O
inactive: [1] | [2] | [3] | [4] | [5] | [6] | [8] | [9] | [10] | [11] | [12] | [13] | [17] | [14] | [15]

O=C(O)/C=C/c1ccc(/C=C/C(=O)O)cc1
inactive: [1] | [2] | [3] | [4] | [5] | [7] | [8] | [9] | [18] | [10] | [11] | [12] | [13]
